Inhibition data for one compound are collected here from ChEMBL document CHEMBL1961873, “Compounds: GSK PKIS; Assays: Nanosyn kinase panel” (2012).

The target of assay [1] is Sphingosine kinase 1 (Homo sapiens) (UniProt Q9NYA1). As to conditions: at 1 µM.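 Also: mean SPHK1 inhibition value reported from the GSK PKIS kinase panel screen.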
Assay [2] concerns the target T1, Sphingosine kinase 2 (Homo sapiens) (UniProt Q9NRA0).
T1 sequence (whole entry): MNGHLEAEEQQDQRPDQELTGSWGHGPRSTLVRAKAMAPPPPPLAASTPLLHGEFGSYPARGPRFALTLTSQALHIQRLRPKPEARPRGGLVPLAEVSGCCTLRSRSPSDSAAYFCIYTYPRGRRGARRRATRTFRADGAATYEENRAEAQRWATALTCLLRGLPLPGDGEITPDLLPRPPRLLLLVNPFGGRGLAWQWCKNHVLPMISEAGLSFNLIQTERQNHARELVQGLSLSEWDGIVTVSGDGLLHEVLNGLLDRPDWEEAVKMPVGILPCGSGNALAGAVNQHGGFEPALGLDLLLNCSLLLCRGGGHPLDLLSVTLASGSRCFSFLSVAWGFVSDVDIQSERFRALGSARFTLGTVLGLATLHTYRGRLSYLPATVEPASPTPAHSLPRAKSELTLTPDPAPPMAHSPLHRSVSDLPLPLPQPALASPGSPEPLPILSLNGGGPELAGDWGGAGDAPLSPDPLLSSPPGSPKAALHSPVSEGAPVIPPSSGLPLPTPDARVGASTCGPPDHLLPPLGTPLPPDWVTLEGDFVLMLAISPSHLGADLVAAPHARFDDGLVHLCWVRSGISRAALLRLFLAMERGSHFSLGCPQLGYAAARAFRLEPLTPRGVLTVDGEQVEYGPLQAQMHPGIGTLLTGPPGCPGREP
Conditions: at 0.1 µM.

Assay [3] addresses T1, Sphingosine kinase 2 (Homo sapiens). Conditions: at 1 µM.
Assay [4] has as its target Casein kinase II subunit alpha (Homo sapiens) (UniProt P68400). Conditions: at 0.1 µM.
The target is the same in assay [5]. As to conditions: at 1 µM.
Assay [6] addresses T2, Inhibitor of nuclear factor kappa-B kinase subunit alpha (Homo sapiens) (UniProt O15111).
T2 sequence (whole entry): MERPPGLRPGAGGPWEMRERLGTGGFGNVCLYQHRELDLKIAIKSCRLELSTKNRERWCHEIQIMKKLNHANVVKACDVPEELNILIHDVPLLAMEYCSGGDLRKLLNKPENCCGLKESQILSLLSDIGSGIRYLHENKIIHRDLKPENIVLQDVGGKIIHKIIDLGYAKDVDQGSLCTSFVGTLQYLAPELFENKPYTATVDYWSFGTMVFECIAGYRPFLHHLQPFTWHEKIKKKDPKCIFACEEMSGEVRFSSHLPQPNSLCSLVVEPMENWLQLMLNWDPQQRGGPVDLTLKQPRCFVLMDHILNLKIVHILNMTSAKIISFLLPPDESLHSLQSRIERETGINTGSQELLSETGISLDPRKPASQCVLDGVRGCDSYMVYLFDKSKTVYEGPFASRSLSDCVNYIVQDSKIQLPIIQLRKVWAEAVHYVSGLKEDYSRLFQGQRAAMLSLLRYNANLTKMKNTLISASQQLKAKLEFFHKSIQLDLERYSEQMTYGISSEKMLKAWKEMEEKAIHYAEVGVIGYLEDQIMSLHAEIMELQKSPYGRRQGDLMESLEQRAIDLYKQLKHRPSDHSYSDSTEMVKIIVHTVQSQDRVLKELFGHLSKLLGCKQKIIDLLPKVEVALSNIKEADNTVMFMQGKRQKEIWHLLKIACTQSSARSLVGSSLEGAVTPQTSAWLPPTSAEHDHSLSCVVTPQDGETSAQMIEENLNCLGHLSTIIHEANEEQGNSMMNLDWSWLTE
As to conditions: at 0.1 µM.

Assay [7] has as its target T2, Inhibitor of nuclear factor kappa-B kinase subunit alpha (Homo sapiens). As to conditions: at 1 µM.
In assay [8] the target is T3, Inhibitor of nuclear factor kappa-B kinase subunit beta (Homo sapiens) (UniProt O14920).
T3 sequence (whole entry): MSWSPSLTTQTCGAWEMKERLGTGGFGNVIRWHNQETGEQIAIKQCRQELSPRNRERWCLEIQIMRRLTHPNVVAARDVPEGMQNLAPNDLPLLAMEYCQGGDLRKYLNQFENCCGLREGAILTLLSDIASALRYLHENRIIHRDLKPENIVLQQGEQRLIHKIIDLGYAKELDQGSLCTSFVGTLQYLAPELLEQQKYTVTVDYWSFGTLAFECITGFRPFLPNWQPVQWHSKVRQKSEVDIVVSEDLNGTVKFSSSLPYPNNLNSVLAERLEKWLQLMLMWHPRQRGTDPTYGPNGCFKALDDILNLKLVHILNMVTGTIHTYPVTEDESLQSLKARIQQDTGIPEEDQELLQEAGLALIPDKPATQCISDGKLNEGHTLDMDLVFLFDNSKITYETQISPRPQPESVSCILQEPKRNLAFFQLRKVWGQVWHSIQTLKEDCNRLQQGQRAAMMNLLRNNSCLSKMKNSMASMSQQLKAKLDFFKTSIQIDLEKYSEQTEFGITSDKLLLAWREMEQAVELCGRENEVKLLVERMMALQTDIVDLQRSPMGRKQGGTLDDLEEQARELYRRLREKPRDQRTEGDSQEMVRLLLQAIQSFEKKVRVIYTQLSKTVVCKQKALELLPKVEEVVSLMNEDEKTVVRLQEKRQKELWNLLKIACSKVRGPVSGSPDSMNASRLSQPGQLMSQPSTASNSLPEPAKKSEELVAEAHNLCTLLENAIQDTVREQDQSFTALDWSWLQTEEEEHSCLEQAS
As to conditions: at 0.1 µM.

For assay [9], the target named is T3, Inhibitor of nuclear factor kappa-B kinase subunit beta (Homo sapiens). As to conditions: at 1 µM.
For assay [10], the target named is T4, Inhibitor of nuclear factor kappa-B kinase subunit epsilon (Homo sapiens) (UniProt Q14164).
T4 sequence (whole entry): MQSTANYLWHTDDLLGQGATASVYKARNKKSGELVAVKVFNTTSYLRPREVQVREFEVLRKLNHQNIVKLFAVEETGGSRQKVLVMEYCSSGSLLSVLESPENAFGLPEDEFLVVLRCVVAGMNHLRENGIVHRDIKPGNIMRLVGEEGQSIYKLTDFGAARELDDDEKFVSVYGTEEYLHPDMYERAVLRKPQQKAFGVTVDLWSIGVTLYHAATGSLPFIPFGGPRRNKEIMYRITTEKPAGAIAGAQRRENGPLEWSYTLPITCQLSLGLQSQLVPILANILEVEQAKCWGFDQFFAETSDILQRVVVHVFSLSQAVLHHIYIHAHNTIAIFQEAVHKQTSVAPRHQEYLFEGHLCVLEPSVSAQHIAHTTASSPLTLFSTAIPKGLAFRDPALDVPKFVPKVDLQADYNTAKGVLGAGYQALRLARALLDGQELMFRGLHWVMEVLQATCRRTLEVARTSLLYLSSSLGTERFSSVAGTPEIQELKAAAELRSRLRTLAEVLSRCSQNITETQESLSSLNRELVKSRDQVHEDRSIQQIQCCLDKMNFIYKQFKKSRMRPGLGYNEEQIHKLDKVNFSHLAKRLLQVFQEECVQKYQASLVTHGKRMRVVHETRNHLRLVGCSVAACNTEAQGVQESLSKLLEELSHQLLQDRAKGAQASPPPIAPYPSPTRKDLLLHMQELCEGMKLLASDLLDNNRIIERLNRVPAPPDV
Conditions: at 0.1 µM.

Assay [11] addresses T4, Inhibitor of nuclear factor kappa-B kinase subunit epsilon (Homo sapiens). As to conditions: at 1 µM.
The target in assay [12] is T5, Serine/threonine-protein kinase Nek1 (Homo sapiens) (UniProt Q96PY6).
T5 sequence (whole entry): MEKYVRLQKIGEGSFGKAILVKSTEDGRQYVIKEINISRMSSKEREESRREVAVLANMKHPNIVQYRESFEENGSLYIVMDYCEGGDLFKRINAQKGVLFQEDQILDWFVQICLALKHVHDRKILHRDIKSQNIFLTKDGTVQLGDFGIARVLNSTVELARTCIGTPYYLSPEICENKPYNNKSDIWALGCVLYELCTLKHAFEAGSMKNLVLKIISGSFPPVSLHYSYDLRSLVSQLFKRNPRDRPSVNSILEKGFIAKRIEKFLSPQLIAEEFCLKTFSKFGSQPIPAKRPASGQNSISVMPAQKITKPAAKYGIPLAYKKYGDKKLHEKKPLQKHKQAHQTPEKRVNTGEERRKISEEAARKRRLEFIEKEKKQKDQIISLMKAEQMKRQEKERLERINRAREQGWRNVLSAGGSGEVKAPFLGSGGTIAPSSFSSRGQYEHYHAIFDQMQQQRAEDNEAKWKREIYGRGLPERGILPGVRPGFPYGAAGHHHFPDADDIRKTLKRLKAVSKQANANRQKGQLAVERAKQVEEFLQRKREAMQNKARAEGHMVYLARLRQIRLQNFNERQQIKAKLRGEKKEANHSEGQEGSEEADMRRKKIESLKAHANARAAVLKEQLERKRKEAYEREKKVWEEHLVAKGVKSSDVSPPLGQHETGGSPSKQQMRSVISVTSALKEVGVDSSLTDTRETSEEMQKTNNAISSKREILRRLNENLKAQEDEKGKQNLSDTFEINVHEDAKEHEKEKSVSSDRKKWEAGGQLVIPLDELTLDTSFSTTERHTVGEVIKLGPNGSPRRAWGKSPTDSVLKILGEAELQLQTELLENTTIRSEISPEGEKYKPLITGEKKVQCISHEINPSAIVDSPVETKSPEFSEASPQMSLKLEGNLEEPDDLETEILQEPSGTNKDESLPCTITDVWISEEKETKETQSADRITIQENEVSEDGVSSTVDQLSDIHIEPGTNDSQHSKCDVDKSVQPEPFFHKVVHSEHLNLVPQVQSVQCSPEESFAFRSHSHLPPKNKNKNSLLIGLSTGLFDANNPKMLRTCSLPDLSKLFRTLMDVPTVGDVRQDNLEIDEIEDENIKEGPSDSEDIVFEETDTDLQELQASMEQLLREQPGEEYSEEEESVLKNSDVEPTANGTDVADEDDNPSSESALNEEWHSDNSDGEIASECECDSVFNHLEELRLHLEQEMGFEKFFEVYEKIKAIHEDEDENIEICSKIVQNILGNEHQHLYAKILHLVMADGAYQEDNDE
As to conditions: at 0.1 µM.

The target of assay [13] is T5, Serine/threonine-protein kinase Nek1 (Homo sapiens). As to conditions: at 1 µM.
Assay [14] addresses T6, Serine/threonine-protein kinase Nek2 (Homo sapiens) (UniProt P51955).
T6 sequence (whole entry): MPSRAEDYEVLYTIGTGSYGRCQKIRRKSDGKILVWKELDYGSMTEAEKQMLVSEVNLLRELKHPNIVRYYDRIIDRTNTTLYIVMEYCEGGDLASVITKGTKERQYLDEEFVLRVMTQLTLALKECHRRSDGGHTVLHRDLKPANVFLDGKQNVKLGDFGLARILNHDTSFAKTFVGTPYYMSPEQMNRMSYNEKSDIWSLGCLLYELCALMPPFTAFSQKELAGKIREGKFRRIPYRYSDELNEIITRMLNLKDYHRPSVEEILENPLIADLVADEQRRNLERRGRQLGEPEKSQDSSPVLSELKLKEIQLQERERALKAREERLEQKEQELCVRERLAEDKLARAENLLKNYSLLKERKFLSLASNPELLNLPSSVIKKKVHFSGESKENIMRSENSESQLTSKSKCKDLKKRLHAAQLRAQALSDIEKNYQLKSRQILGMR
Conditions: at 0.1 µM.

Assay [15] concerns the target T6, Serine/threonine-protein kinase Nek2 (Homo sapiens). Conditions: at 1 µM.
In assay [16] the target is Serine/threonine-protein kinase Nek6 (Homo sapiens) (UniProt Q9HC98). As to conditions: at 0.1 µM.
Assay [17] has the same target. As to conditions: at 1 µM.
For assay [18], the target named is Serine/threonine-protein kinase Nek7 (Homo sapiens) (UniProt Q8TDX7). Conditions: at 0.1 µM.
Assay [19] has the same target. As to conditions: at 1 µM.
Assay [20] deals with T7, Serine/threonine-protein kinase Nek9 (Homo sapiens) (UniProt Q8TD19).
T7 sequence (whole entry): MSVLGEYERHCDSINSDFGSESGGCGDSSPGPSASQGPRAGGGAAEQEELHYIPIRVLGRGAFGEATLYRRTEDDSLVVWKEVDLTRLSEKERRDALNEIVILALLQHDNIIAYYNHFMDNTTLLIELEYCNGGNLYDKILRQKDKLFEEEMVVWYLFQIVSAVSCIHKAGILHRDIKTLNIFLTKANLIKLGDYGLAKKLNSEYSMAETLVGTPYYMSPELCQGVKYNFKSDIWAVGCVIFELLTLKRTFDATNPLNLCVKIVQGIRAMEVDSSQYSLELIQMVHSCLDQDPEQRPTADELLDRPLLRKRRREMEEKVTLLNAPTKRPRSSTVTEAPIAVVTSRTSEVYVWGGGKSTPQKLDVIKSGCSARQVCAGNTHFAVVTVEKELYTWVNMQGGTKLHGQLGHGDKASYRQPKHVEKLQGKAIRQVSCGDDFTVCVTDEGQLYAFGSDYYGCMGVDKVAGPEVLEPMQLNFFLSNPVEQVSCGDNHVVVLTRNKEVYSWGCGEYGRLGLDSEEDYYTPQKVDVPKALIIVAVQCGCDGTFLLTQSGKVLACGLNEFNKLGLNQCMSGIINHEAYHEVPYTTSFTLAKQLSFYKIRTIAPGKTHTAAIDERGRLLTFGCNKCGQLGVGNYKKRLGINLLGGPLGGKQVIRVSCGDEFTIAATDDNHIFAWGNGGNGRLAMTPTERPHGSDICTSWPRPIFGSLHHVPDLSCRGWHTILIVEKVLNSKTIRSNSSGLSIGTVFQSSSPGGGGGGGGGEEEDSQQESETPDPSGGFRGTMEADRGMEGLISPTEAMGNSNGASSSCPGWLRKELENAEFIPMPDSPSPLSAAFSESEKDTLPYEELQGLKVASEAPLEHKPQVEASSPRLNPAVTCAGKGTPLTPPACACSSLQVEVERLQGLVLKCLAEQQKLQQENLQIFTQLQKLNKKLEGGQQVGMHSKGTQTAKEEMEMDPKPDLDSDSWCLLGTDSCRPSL
As to conditions: at 0.1 µM.

Serine/threonine-protein kinase Nek6 (Homo sapiens), sequence (Q9HC98 whole entry): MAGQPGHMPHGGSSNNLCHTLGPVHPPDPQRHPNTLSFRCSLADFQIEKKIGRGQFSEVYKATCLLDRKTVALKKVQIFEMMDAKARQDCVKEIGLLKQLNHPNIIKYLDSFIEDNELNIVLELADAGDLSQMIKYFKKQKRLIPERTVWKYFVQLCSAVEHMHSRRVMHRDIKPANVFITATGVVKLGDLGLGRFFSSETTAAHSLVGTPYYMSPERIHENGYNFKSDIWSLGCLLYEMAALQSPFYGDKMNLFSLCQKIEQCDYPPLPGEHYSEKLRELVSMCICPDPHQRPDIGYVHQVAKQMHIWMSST
Serine/threonine-protein kinase Nek7 (Homo sapiens), sequence (Q8TDX7 whole entry, looked up): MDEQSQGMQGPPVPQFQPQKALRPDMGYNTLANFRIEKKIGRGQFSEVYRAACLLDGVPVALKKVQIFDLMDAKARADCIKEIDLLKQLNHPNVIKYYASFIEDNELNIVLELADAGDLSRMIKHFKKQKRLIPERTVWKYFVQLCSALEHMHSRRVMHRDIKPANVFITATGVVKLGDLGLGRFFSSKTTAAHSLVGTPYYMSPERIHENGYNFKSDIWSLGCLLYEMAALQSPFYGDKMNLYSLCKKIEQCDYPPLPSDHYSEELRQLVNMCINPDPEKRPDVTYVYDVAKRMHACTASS
Casein kinase II subunit alpha (Homo sapiens), sequence (P68400 whole entry, looked up): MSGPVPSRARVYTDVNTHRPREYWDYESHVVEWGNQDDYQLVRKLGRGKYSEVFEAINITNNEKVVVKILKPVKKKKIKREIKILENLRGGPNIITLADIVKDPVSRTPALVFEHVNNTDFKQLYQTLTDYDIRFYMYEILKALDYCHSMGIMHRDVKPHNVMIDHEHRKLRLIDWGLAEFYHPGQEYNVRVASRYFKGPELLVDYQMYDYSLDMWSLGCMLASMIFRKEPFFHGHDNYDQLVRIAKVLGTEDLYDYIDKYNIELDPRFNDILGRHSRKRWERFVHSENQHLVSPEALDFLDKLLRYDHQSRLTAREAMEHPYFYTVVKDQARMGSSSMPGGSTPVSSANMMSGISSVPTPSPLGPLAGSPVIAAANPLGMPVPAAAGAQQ
Sphingosine kinase 1 (Homo sapiens), sequence (Q9NYA1 whole entry): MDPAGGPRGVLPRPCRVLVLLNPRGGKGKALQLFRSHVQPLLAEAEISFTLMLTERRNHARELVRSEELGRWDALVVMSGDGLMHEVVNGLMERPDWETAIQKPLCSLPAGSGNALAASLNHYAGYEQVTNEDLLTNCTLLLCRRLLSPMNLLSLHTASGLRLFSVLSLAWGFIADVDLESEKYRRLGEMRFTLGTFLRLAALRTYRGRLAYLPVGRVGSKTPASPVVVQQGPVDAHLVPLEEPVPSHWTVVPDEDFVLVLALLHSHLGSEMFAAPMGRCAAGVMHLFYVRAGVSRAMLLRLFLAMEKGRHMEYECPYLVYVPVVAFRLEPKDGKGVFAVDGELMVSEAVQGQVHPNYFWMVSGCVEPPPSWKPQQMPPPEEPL

Usually inhibition stands for the change of the read-out against control, counted positive when it falls. On to `FC(F)(F)c1cccc(Nc2nccc(-c3cnn4nc(-c5ccccc5)ccc34)n2)c1`, for which the inhibition in [1] is -2.23%; in assay [2], -1.01%; in [3], -0.56%; in [4], 7.97%; in [5], 4.42%; in assay [6], 1.94%. For the same compound, the inhibition turned out to be 7.04% in [7]; 3.55% in assay [8]; 3.27% in assay [9]; 3.76% in assay [10]; 5.2% in assay [11]; 2.32% in assay [12]. In addition, the inhibition in assay [13] was 2.59%; in assay [14], 1.73%; in assay [15] it was 4.5%; in assay [16], -0.41%; in [17], -0.37%; in assay [18], 2.4%. For the same compound, the inhibition turned out to be 1.88% in assay [19] and 8.12% in assay [20].
